# PubChem BioAssay (NCATS)
# Inconclusive results are not listed. A call without a number means that no potency is given here. Activity calls are given as the source filed them. Unless noted, the call rests on the fitted dose curve; in most records, active means well fitted curve in the direction sought with a large enough effect; inconclusive means small, poorly fitted or top-dose-only effect, or another doubt; inactive means no such curve, though single readings can be large; an effect the other way counts as inactive or inconclusive.
# Columns and labels:
# [1] = target: DNA repair nuclease/redox regulator APEX1 (Homo sapiens) (UniProt P27695); assay: qHTS Validation Assay for Inhibitors of the Human Apurinic/apyrimidinic Endonuclease 1 (APE1) (AID 1705;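 further: TAMRA fluorescence gain over two minutes as APE1 cuts a quenched THF abasic duplex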)
# Chain of DNA repair nuclease/redox regulator APEX1 (Homo sapiens) (P27695 whole entry, looked up): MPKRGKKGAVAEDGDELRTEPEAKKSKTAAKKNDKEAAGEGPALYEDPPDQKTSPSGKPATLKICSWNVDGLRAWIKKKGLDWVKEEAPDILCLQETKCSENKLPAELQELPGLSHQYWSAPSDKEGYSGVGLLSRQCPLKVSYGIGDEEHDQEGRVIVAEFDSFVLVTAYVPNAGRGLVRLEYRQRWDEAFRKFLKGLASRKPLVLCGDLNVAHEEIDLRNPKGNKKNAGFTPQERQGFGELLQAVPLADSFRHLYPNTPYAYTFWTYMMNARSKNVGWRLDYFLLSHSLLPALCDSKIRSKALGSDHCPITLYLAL
# Procedure, shortened: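 Substrate: 50 nM final fluorophore/quencher THF-abasic duplex. Enzyme preincubated with compounds 15 min, RT. Progress derived from fluorescence difference, third minus first kinetic read.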
# [2] = Counterscreen for APE1 Inhibitors: Fluorescent Dye Displacement Validation Assay (AID 1707); further: potency means the concentration at half of the fitted maximal effect
# Procedure, shortened: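 Compounds are scored by their ability to displace Thiazole Orange (250 nM) from a 50 nM TAMRA-tagged duplex bearing a tetrahydrofuran abasic site. Buffer is 50 mM Tris-HCl pH7.5, 50mM NaCl, 2 mM MgCl2, 0.01% Tween-20.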
# [3] = target: Endonuclease 4 (Escherichia coli (strain K12)) (UniProt P0A6C1); assay: Counterscreen for APE1 Inhibitors: qHTS Validation Assay for Inhibitors of Endonuclease IV (AID 1708); further: potency means the concentration at half of the fitted maximal effect
# Procedure, shortened: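 2 nM enzyme was preincubated with compounds for 15 min at room temperature in 50 mM Tris-HCl pH 7.5, 50 mM NaCl, 2 mM MgCl2, 1 mM DTT, 0.01% Tween-20. 50 nM THF-abasic TAMRA/BHQ-2 duplex substrate started the reaction.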
# [4] = qHTS for differential inhibitors of proliferation of Plasmodium falciparum line 7G8 (AID 1815);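 further: parasite growth measured after three days of incubation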; further: potency means the concentration at half of the fitted maximal effect
# [5] = qHTS for differential inhibitors of proliferation of Plasmodium falciparum line GB4 (AID 1816); conditions: Potency: Plasmodium falciparum GB4 proliferation inhibition;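 further: parasite growth measured after 72 h incubation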; further: potency means the concentration at half of the fitted maximal effect
# [6] = qHTS for differential inhibitors of proliferation of Plasmodium falciparum line 3D7 (AID 1876); further: potency means the concentration at half of the fitted maximal effect
# [7] = qHTS for differential inhibitors of proliferation of Plasmodium falciparum line D10 (AID 1877);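 further: parasites grown with compound for 72 h before DNA staining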; further: potency means the concentration at half of the fitted maximal effect
# [8] = Validation of Assay for Modulators of Lamin A Splicing (AID 1459; active means well fitted curve in the direction sought with a large enough effect in the signal ratio; the % refers to the signal ratio;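 further: cells exposed to compound for two days before reading; ratio rise marks activators and ratio drop marks inhibitors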)
# Procedure, shortened: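 Dual-reporter HeLa S3 line (lamin A-EGFP minigene, DsRed2) treated with compounds 48 hrs, 0.5% DMSO final. Endpoint: EGFP/DsRed2 total intensity ratio from laser-scanning microplate cytometry.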
# [9] = target: Alpha-galactosidase A (Homo sapiens) (UniProt P06280); assay: Counterscreen for Glucocerebrosidase Inhibitors: qHTS Assay for Human alpha-Galactosidase at pH 4.5 (AID 992)
# Chain of Alpha-galactosidase A (Homo sapiens) (P06280 whole entry, looked up): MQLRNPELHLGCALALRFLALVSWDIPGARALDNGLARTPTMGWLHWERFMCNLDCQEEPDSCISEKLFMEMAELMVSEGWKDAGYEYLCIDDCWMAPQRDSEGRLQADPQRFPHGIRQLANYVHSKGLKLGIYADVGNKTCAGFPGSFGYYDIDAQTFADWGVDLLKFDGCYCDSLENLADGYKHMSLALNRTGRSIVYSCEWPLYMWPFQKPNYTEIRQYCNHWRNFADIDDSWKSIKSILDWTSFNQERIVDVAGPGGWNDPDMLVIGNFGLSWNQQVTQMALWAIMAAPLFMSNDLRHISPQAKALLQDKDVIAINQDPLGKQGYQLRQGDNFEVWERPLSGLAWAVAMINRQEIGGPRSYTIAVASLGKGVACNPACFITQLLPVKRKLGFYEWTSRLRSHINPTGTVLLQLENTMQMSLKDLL
# Procedure, shortened: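 Quantitative HTS: compounds tested from 0.7 nM up to 77 uM against 2 nM enzyme with 80 uM 4-MU alpha-D-galactopyranoside. The 20 min room-temperature reaction is stopped with 1M NaOH/1M glycine, pH 10.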
# [10] = target: alpha-glucosidase (Oryza sativa, rice) (UniProt Q653V4); assay: Counterscreen for Glucocerebrosidase Inhibitors: qHTS Assay for Rice alpha-Glucosidase at pH 5.0 (AID 997)
# Procedure, shortened: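 Rice alpha-glucosidase (4 nM final) with 400 uM 4-methylumbelliferyl-alpha-D-glucopyranoside in citrate buffer pH 5.0, 20 min at room temperature, stopped at pH 10; fluorescence 365/440 nm, compounds 0.7 nM–77 uM, AC50 from Hill fits.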
# [11] = target: Alpha-galactosidase (Coffea arabica) (UniProt Q42656); assay: Counterscreen for Glucocerebrosidase Inhibitors: qHTS Assay for Coffee Bean alpha-Galactosidase at pH 5.9 (AID 998)
# Chain of Alpha-galactosidase (Coffea arabica) (Q42656 whole entry, looked up): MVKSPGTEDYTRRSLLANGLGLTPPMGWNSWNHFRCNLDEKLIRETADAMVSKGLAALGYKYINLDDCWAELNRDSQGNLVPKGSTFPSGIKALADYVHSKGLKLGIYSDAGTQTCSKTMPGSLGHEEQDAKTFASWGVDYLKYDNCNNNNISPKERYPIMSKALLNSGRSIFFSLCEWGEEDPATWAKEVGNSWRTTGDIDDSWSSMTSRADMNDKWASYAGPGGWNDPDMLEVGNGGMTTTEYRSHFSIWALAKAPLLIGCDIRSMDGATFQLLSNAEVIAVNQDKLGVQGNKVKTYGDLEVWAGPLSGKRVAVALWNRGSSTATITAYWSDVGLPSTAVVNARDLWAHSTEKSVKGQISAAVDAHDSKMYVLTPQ
# Procedure, shortened: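 Green coffee bean enzyme (2 nM final) was incubated with compounds (0.7 nM–77 uM) and 4-methylumbelliferyl alpha-D-galactopyranoside (80 uM) in citrate buffer pH 5.9, 20 min at room temperature. High-pH stop; fluorescence 365/440 nm; AC50 from Hill fits.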
# [12] = qHTS Assay for Lipid Storage Modulators (AID 1519; calls by dose curve; further: potency means the concentration at half of the fitted maximal effect); conditions: Drosophila S3 cells, BODIPY lipid droplet/cell ratio, laser cytometry, cells loaded with oleic acid
# Procedure, shortened: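 Cells seeded at 5,000 per well were treated with compounds over a concentration series and loaded with oleic acid (400 uM, as added). Lipid droplet fluorescence (488 nm excitation, 500-530 nm channel) was read by laser-scanning cytometry and normalized to 20 uM Triacsin C.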
# [13] = Cell Viability - LYMP2-012 (AID 982);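 further: cellular ATP by luciferase luminescence where a drop means cytotoxicity; cells exposed to compound for one day before reading; nearly all actives have a fitted effect of over 55% in size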
# [14] = Cell Viability - LYMP2-014 (AID 983); further: nearly all actives have a fitted effect of over 50% in size
# Procedure, shortened: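 Human lymphoblastoid cells (2500/well) were pre-incubated 5 hr at 37 C, then exposed to compounds in complete medium for 24 hr at 37 C. Intracellular ATP was read by CellTiter-Glo luminescence after 30 min at room temperature; AC50 from Hill fits.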
# [15] = Cell Viability - LYMP2-018 (AID 985);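 further: compound exposure lasted 24 hr at 37 °C; nearly all actives have a fitted effect of over 50% in size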
# Procedure, shortened: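 Human lymphoblastoid cells (2500/well) were pre-incubated 5 hr at 37 C, then exposed to compounds for 24 hr at 37 C in complete medium. Viability was read as intracellular ATP by CellTiter-Glo luminescence; AC50 values came from Hill-equation fits.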
# [16] = Cell Viability - LYMP2-020 (AID 986); further: nearly all actives have a fitted effect of over 55% in size
# Procedure, shortened: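 Human lymphoblastoid cells, 2500/well, were pre-incubated 5 hr at 37 C, then exposed to compounds for 24 hr at 37 C in complete medium. Intracellular ATP was read by CellTiter-Glo luminescence, and AC50 was derived by Hill fitting of concentration-response data.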
# [17] = Cell Viability - LYMP2-024 (AID 988); further: nearly all actives have a fitted effect of over 60% in size
# Procedure, shortened: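 Human lymphoblastoid cells (2500/well) in complete medium were preincubated 5 hr at 37 C, then exposed to compounds for 24 hr at 37 C. Intracellular ATP was read by CellTiter-Glo luminescence; AC50 from Hill-equation fits of concentration-response data.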
# [18] = Cell Viability - LYMP2-026 (AID 989); further: nearly all actives have a fitted effect of over 50% in size
# Procedure, shortened: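 Human lymphoblastoid cells (2500/well) in complete medium were preincubated 5 hr at 37 C, then exposed to compounds for 24 hr at 37 C. Cellular ATP was read by CellTiter-Glo luminescence; AC50 from Hill-equation fits of concentration-response data.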
# [19] = Cell Viability - LYMP1-002 - Assay at 24 hr (AID 993)
# Procedure, shortened: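 Human lymphoblastoid LYMP1-002 cells, 2500/well in complete medium, were treated with compounds for 24 h at 37 C; intracellular ATP was read by CellTiter-Glo luminescence. AC50 values came from Hill-equation fits of qHTS concentration-response data.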
# [20] = Cell Viability - LYMP1-002 - Assay at 40 hr (AID 994); further: nearly all actives have a fitted effect of over 60% in size
# Procedure, shortened: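 Human lymphoblastoid cells, 2500/well in complete medium, were preincubated 5 hr at 37 C, then exposed to compounds for 40 hr at 37 C. Intracellular ATP was read by CellTiter-Glo luminescence after 30 min at room temperature; AC50 from Hill-equation fits.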
# [21] = measured here: cell count channel max response
# [22] = measured here: lipid channel max response
structure (smiles),measurement,setting,value
Clc1ccc(C(c2ccc(Cl)cc2)n2cc[n+](CC(OCc3ccc(Cl)cc3Cl)c3ccc(Cl)cc3Cl)c2)cc1 (stereo not drawn),Potency,[1],inactive
same,Potency,[2],inactive
same,Potency,[3],31.6 µM (active)
same,Potency,[4],7.94 µM (active)
same,Potency,[5],7.08 µM (active)
same,Potency,[6],3.55 µM (active)
same,Potency,[7],7.08 µM (active)
CC[C@H](CO)Nc1nc(NCc2ccccc2)c2ncn(C(C)C)c2n1,Potency,[4],5.01 µM (active)
same,Potency,[5],6.31 µM (active)
same,Potency,[6],3.16 µM (active)
same,Potency,[7],10 µM (active)
NC(CCP(=O)(O)O)C(=O)O (stereo not drawn),outcome,[8],inactive
same,Potency,[1],inactive
same,Potency,[2],inactive
same,Potency,[4],inactive
same,Potency,[5],inactive
same,Potency,[6],inactive
same,Potency,[7],inactive
CCCN(CCC)C1CCc2ccc(O)cc2C1 (stereo not drawn),outcome,[8],inactive
same,Potency,[1],inactive
same,Potency,[2],inactive
same,Potency,[4],8.91 µM (active)
same,Potency,[5],11.2 µM (active)
same,Potency,[7],10 µM (active)
CN[C@@H]1C[C@@H](c2ccc(Cl)c(Cl)c2)c2ccccc21,outcome,[9],inactive
same,outcome,[10],inactive
same,outcome,[11],inactive
same,Potency,[1],inactive
same,Potency,[2],inactive
same,Potency,[3],inactive
same,Potency,[6],12.6 µM (active)
CCC(=O)OC1CCC2C3CCC4=CC(=O)CC[C@@]4(C)C3CC[C@]12C (stereo partly drawn),"activity change, negative = inhibition",[12]; at 57.5 µM (top of the series),11.4% (inactive)
same,max response,[12]; [21],4.67%
same,max response,[12]; [22],18.5%
CNCCc1ccc(O)c(O)c1,outcome,[9],inactive
same,outcome,[10],inactive
same,outcome,[11],inactive
same,Potency,[1],inactive
same,Potency,[2],inactive
same,Potency,[3],inactive
same,Potency,[5],8.91 µM (active)
same,Potency,[6],12.6 µM (active)
NC1CC1c1ccccc1 (stereo not drawn),Potency,[1],inactive
same,Potency,[2],inactive
same,Potency,[3],inactive
same,Potency,[4],10 µM (active)
same,Potency,[5],10 µM (active)
Nc1ccc([N+](=O)[O-])cc1,Potency,[13],inactive
same,Potency,[14],inactive
same,Potency,[15],inactive
same,Potency,[16],inactive
same,Potency,[17],inactive
same,Potency,[18],inactive
same,Potency,[19],inactive
same,Potency,[20],inactive
CC(=O)[C@H]1CCC2C3CC[C@H]4C[C@H](O)CC[C@]4(C)C3CC[C@@]21C (stereo partly drawn),"activity change, negative = inhibition",[12]; at 57.5 µM (top of the series),2.34% (inactive)
same,max response,[12]; [21],-20.4%
same,max response,[12]; [22],-15.9%
same,Potency,[1],inactive
same,Potency,[2],inactive
same,Potency,[3],inactive
same,Potency,[4],14.1 µM (active)
COc1ccc2c(c[n+](C)c3c4cc5c(cc4ccc23)OCO5)c1OC,outcome,[9],inactive
same,outcome,[10],inactive
same,outcome,[11],inactive
same,Potency,[1],inactive
same,Potency,[2],14.1 µM (active)
same,Potency,[3],inactive
same,Potency,[4],14.1 µM (active)
same,Potency,[5],14.1 µM (active)
Oc1ccc2c3c1O[C@H]1c4[nH]c5c(c4C[C@@]4(O)[C@@H](C2)N(CC2CC2)CC[C@]314)C[C@@]1(O)[C@H]2Cc3ccc(O)c4c3[C@@]1(CCN2CC1CC1)[C@H]5O4,outcome,[8],inactive
same,Potency,[1],inactive
same,Potency,[2],inactive
same,Potency,[5],15.8 µM (active)
same,Potency,[6],11.2 µM (active)
same,Potency,[7],10 µM (active)
COC(=O)[C@@H](N)CCCN=C(N)N[N+](=O)[O-],"activity change, negative = inhibition",[12]; at 57.5 µM (top of the series),-4.08% (inactive)
same,max response,[12]; [21],-4.51%
same,max response,[12]; [22],-8.77%
CCCCCCCCCCCCCCCC[N+](C)(C)C,Potency,[12],11.2 µM (active)
same,max response,[12]; [21],-15.3%
same,max response,[12]; [22],-89.4%
OCCCBr,Potency,[13],inactive
same,Potency,[14],inactive
same,Potency,[15],inactive
same,Potency,[16],inactive
same,Potency,[17],inactive
same,Potency,[18],inactive
same,Potency,[19],inactive
same,Potency,[20],inactive
O=c1cccc2n1CC1CNC[C@H]2C1,"activity change, negative = inhibition",[12]; at 25.7 µM (top of the series),-2.83% (inactive)
same,max response,[12]; [21],-1.29%
same,max response,[12]; [22],-2.58%
